In PubChem BioAssay (NCI) one finds growth data, which are given here for 13 molecules.

Structures are written as SMILES. About 83,000 compounds went through this panel and 20% of them were active in at least one assay; those are over-represented in the sample as a whole.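 Note: values are percent growth. 100 is the growth of untreated cells, values between 100 and 0 indicate rising inhibition; between -100 and 0 indicates cell death.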 Active and inactive are the calls of the source. How the source made its calls: active means growth percent below 10; inactive means the rest.

The assay deals with HL-60(TB) leukemia. Description: NCI-60 one-dose screen, 48 h (100 = growth as untreated, 0 = no growth, -100 = all killed). Particulars: 10 µM unless noted.
Regarding `CC(C)C1CCC(C)C(C2(C#N)C(N)=NC(N)=C2C#N)C1=O` (stereo not drawn), the growth was 96.7% (inactive).

On to `O=C(Nc1nc2ccc(C(=O)N3CCN(/C=C/c4ccccc4)CC3)cc2s1)c1ccc(NCCc2ccccc2)c([N+](=O)[O-])c1`, for which the growth was 80.5% (inactive).

`O=C(CSc1nc2sc3c(c2c(=O)n1-c1ccccc1)CCCCC3)N/N=C/c1cccc([N+](=O)[O-])c1`: the growth was 103% (inactive).

`O=c1c2ccccc2sc2c(NCCCNCCO)nc3ccccc3c12`: the growth was 7.81% (active).

In the case of `CCc1nc(C)cn1C(=O)OCc1nc2nc(Cl)nc(N3CCOCC3)c2[nH]1`, the growth is -23.1% (active).

In the case of `CCOC(=O)c1sc(-c2ccc(OS(=O)(=O)c3ccc(C(C)(C)C)cc3)c(C=O)c2)nc1C`, the growth is 21.3% (inactive).

Regarding `Nc1nc(N)c2c(n1)NC(c1cccc(Nc3ccnc4cc(C(F)(F)F)ccc34)c1)CC(c1ccc3c(c1)OCO3)=N2` (stereo not drawn), the growth is 76.5% (inactive).

For `Cn1cc(-c2cc3ncnc(Nc4ccc(CC(=O)Nc5cc(C(C)(C)C)nn5C)cc4)c3s2)cn1`, the growth was 63.4% (inactive).

`COc1ccc(-c2nc(NCCO)[nH]c(=O)c2C#N)cc1`: the growth was 103% (inactive).

Regarding `Cc1nc2cccc(NCc3ccc(C(=O)NO)cc3)c2c(=O)n1-c1ccccc1`, the growth is 27.2% (inactive).

Consider `CCOc1c(B(O)O)cccc1-c1nc2ccc3[nH]ncc3c2c2c1CCCC2`, for which the growth is 23.6% (inactive).

Consider `C=C1CCC2C(C)(CO)C(O)CCC2(C)C1C/C=C1/C(=O)OCC1O/C=C/c1ccccc1` (stereo not drawn), for which the growth was 7.31% (active).

Regarding `CCCCCCCCCCCCCCCCCCOc1cccc(CC(=O)OCC[N+](CC)(CC)CC)c1`, the growth was 9.38% (active).
